# According to PubChem BioAssay (Tox21):
# Inconclusive results are not listed. The source made the active and inactive calls. The call rests on the fitted dose curve; in most records, active means well fitted activation curve with a large enough effect in the signal ratio in the repeat runs (not every such curve was filed as active); inconclusive means weak or mixed curves, or effect the other way; inactive means flat fitted curve, though single readings scatter; the % refers to the signal ratio.
# Test: qHTS assay to identify small molecule agonists of the endoplasmic reticulum stress response signaling pathway (AID 1159516)
# Conditions: ESRE-bla HeLa, ER stress beta-lactamase reporter, 5 h; series mostly up to 61 µM; activation: at the top concentration
# Excerpt: National Center for Advancing Translational Sciences [NCATS]
# NIH Chemical Genomics Center [NCGC]
# U.S. Environmental Protection Agency [EPA]
# National Institutes of Environmental Health Sciences [NIEHS]
# National Toxicology Program [NTP]
# U.S. Food and Drug Administration [FDA]
# Endoplasmic Reticulum (ER) plays an important role in cellular signaling, protein folding/maturation, stress response, lipid biosynthesis, calcium storage and release etc. Under stress conditions, proteins in ER misfold or unfold, and leading to the expression of ER stress responsive genes. ER stress has been associated with a variety of pathophysiological conditions such as cancer, inflammation, neurodegenerative diseases, diabetes, ischemic heart disease etc. To identify the compounds that induce ER stress response, an ER stress reporter cell line, CellSensor ESRE-bla HeLa (Life Technologies, Carlsbad, CA) containing a beta-lactamase reporter gene under control of the Endoplasmic reticulum Stress Response Element (ESRE) was used to screen Tox21 10K compound library.
# Tox21 Assay Protocol Summary:
# ESRE-bla HeLa cells were dispensed at 1,500 cells/6 uL of assay medium per well into black wall/clear-bottom 1536-well plates using a Multidrop Combi (ThermoFisher Scientific, Waltham, MA) dispenser. After the assay plates were incubated at 37 C and 5% CO2 for an overnight, 23 nL of compounds dissolved in DMSO, positive controls or DMSO only was transferred to the assay plate by a Pintool station (Kalypsys, San Diego, CA). The assay plates were incubated at 37 C and 5% CO2 for 5 hr. One uL of LiveBLAzer B/G FRET substrate (Life Technologies) was added using a Flying Reagent Dispenser (Aurora Discovery, San Diego, CA) and the plates were incubated at room temperature for 2 hr. Fluorescence intensity (405 nm excitation, 460 nm and 530 nm emissions) was measured using an Envision plate reader (PerkinElmer, Shelton, CT).
# On the % scale 0 is the no-effect control and ±100 the full control effect.
row,Structure (SMILES),activation
1,C#CC(C)(O)CC(C)C (stereo not given),1.91% (inactive)
2,CCCCCCCCCCC1CO1 (stereo not given),-3.21% (inactive)
3,CCN(CC)S(=O)(=O)c1ccc(C(=O)O)cc1,-3.94% (inactive)
4,COc1cccc(Br)c1,2.19% (inactive)
5,CCCCc1ccc(N)cc1,-3.95% (inactive)
6,CC(C)(O)c1ccccc1,0.112% (inactive)
7,CCCOc1ccccc1-c1nc2n[nH]nc2c(=O)[nH]1,0.292% (inactive)
8,O=S(=O)(O)c1ccccc1O,0.507% (inactive)
9,CO,-1.2% (inactive)
10,O=[N+]([O-])c1ccc(Oc2ccc([N+](=O)[O-])cc2)cc1,-1.72% [at 78.8 µM] (inactive)
11,NC(=S)Nc1cccc2ccccc12,-3.75% [at 6.95 µM] (inactive)
12,OC1OC[C@@H](O)[C@H](O)[C@H]1O (stereo not given in full),0.105% (inactive)
13,CCCCCCCCCCCCCCCCCC(=O)OCCCCCCCCCCCCCC(C)C,3.5% (inactive)
14,C[N+](C)(C)CC[N+]1(C)Cc2c(Cl)c(Cl)c(Cl)c(Cl)c2C1,-1.05% (inactive)
15,CC(C)[N+](C)(C)CC(O)COc1cccc2ccccc12 (stereo not given),-0.613% (inactive)
16,CC(C)=CCC/C(C)=C/C(=O)O,0.47% (inactive)
17,C=C(C)C(=O)NCCCN(C)C,2.78% (inactive)
18,CCC(=O)c1cccc(Cl)c1,-0.286% [at 78.8 µM] (inactive)
19,O=C(CCOCCOCCOCCOCCC(=O)Nc1c(I)cc(I)c(C(=O)O)c1I)Nc1c(I)cc(I)c(C(=O)O)c1I,-1.72% (inactive)
20,CN(C)CCOC(c1ccc(Cl)cc1)c1ccccn1 (stereo not given),-0.0155% (inactive)

row,Structure (SMILES),activation
1,C/C=C1\C(=O)C[C@H]2[C@@H]3CCC4=CC(=O)CC[C@]4(C)[C@H]3CC[C@]12C,-7.63% (inactive)
2,CC(C)N1C(=O)c2ccccc2C1=O,0.0333% (inactive)
3,Nc1ccn(C2CO[C@H](CO)O2)c(=O)n1 (stereo not given in full),-1.12% (inactive)
4,N#CC1(O)CCCCC1,3.06% [at 78.8 µM] (inactive)
5,CC(=O)N[C@@H](CCC(N)=O)C(=O)O,0.0273% (inactive)
6,CCCC(C)CO (stereo not given),1.44% (inactive)
7,CC12CCC(CC1=O)C2(C)C (stereo not given),-0.609% (inactive)
8,CCOC(=O)Cn1c(=O)sc2cccc(Cl)c21,-3.52% (inactive)
9,C(=C(c1ccccc1)c1ccccc1)c1ccccc1,-1.21% (inactive)
10,CCN1CCCC(OC(=O)C(c2ccccc2)c2ccccc2)C1 (stereo not given),3.37% (inactive)
11,CC1=CC(=O)CCC1,1.19% (inactive)
12,CCCCCC[C@@H](CCC)C(=O)O,8.89% (inactive)
13,C=C[Si](OC)(OC)OC,-0.35% (inactive)
14,CC(=O)O[C@H](CC(=O)[O-])C[N+](C)(C)C,0.0276% (inactive)
15,COc1ccc2cc(C=O)ccc2c1,0.461% (inactive)
16,CCOC(=O)[C@H](CCc1ccccc1)N[C@@H](C)C(=O)N1CCC[C@H]1C(=O)O,0.191% (inactive)
17,CCO[Si](CCCN=C=O)(OCC)OCC,-0.152% (inactive)
18,NC1CCN(c2cccc(Cl)n2)CC1,1.61% (inactive)
19,C1C2OC2C2C1C1CC2C2OC12 (stereo not given),-0.0839% [at 78.8 µM] (inactive)
20,O=C(O)C1CCC1,-0.738% (inactive)
